The panel holds about 83,000 compounds, 20% with a hit somewhere; the sample as a whole holds those more often.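 Testing used 96-well plates and a 48-hour single-concentration exposure. Example: -40 means 40% of the starting cells died.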 Unmarked numbers belong to inactive results. Activity calls are given as the source filed them. The calls were made as follows: active = growth percent below 10; inactive = the rest.
Assays:
Assay in all cases: NCI-60 one-dose screen, 48 h (100 = growth as untreated, 0 = no growth, -100 = all killed)
Settings in all cases: 10 µM
[1] = test system: HCT-15 colon
[2] = test system: HT29 colon
[3] = test system: SNB-75 CNS
[4] = test system: SNB-19 CNS
[5] = test system: U251 CNS
[6] = test system: PC-3 prostate
[7] = test system: SK-MEL-5 melanoma
[8] = test system: UACC-62 melanoma
[9] = test system: LOX IMVI melanoma
[10] = test system: SK-MEL-28 melanoma

| Structure (SMILES) | growth [1] | growth [2] | growth [3] | growth [4] | growth [5] | growth [6] | growth [7] | growth [8] | growth [9] | growth [10] |
| --- | --- | --- | --- | --- | --- | --- | --- | --- | --- | --- |
| O=C(CSc1nnc(-c2c[nH]c3ccccc23)n1-c1ccccc1)Nc1ccc(C(=O)/C=C/c2ccc(Cl)cc2)cc1 | 59.3% | 86.4% | 80% | 73.1% | 73.9% | 58.9% | 83.3% | 62.8% | 67.6% | 84.1% |
| Cc1cc(C)nc(SCC(=O)Nc2ccc(S(N)(=O)=O)cc2)n1 | 104% | 118% | 127% | 94.1% | 101% | 98.2% | 97.2% | 96.7% | 96.7% | 110% |
| CC1=C2C(=C[C@@](C)(COCOCCCl)[C@@H]2O)C(=O)[C@](C)(O)C12CC2 | -38.9% (active) | -11.9% (active) | -53.2% (active) | -24.4% (active) | 1.56% (active) | 0.191% (active) | -62.3% (active) | -87% (active) | -82.2% (active) | -82.7% (active) |
| C=C[C@@]12CN3CC[C@]1(O)[C@@](C(=O)OC)(CO2)c1[nH]c2ccccc2c1C3 | 63.7% | 92.7% | 105% | 84.4% | 81.8% | 41.3% | 18.3% | 63.9% | 67.2% | 89.4% |
| CCCn1c(=O)c2[nH]c(-c3ccc(OCc4nc5ccccc5[nH]4)cc3)nc2n(CCC)c1=O | 63.2% | 61.2% | 34.9% | 37.1% | 2.91% (active) | 77.3% | 44.6% | 35.5% | -2.38% (active) | 102% |
| Cc1ccc(C(=O)CSc2nnc(-c3c[nH]c4ccccc34)n2-c2ccccc2)cc1 | 43.8% | 7.13% (active) | -1.21% (active) | 19.7% | 9.78% (active) | 43% | 32.9% | 23.9% | -19.5% (active) | 49% |
| CN1CCN(Cc2ccc(C(=O)Nc3cccc(Nc4ccc5c(O)cccc5n4)c3)cc2C(F)(F)F)CC1 | -25.4% (active) | -50.8% (active) | 33.1% | -64.3% (active) | -35.3% (active) | 10.8% | -100% (active) | -79.9% (active) | -100% (active) | -95% (active) |
| COc1cc2c3c(n(CCCN4CCOCC4)c(=O)c2cc1OC)-c1nc2c(cc1C3=O)OCO2 | 41.5% | 7.3% (active) | 49.9% | 15% | -18.9% (active) | 43.6% | -6.78% (active) | -8.82% (active) | -76.6% (active) | 66.1% |
| O=C(Nc1ccc(Cl)c([N+](=O)[O-])c1)Nc1ccc(Cl)c([N+](=O)[O-])c1 | 7.01% (active) | 13.1% | 61.2% | 10.8% | 10.6% | 10.4% | -26.7% (active) | 3.62% (active) | -8.77% (active) | 8.08% (active) |
| C=CC(=O)Nc1ccc(C(=O)/C=C/c2ccc(N(C)CCF)cc2)c(O)c1 | -52% (active) | -61.4% (active) | -8.38% (active) | -15.6% (active) | -94.7% (active) | 6.54% (active) | -90.7% (active) | -42.6% (active) | -81% (active) | -77.8% (active) |
| COc1cccc(-c2ccnc(/N=C(\N)Nc3ccc(S(=O)(=O)Nc4nc(C)cc(C)n4)cc3)n2)c1 | 104% | 106% | 77.5% | 101% | 101% | 91.2% | 99.6% | 102% | 85.8% | 112% |
| COc1ccc(C(=O)/C=C/c2cc(C(F)(F)F)cc(C(F)(F)F)c2)cc1S(N)(=O)=O | -58.6% (active) | -59.9% (active) | 12% | -100% (active) | -68.1% (active) | -14.4% (active) | -98.4% (active) | -73.4% (active) | -100% (active) | -98.2% (active) |
| COc1ccc(CN2[C@H](C(=O)NCCCCCCC(=O)NO)Cc3c([nH]c4ccccc34)[C@H]2C2CC2)cc1 | 8.85% (active) | 6.33% (active) | 10.2% | 6.72% (active) | -20.8% (active) | 19.1% | -88% (active) | -68.6% (active) | -100% (active) | 9.84% (active) |

— PubChem BioAssay (NCI)
